This passage reports growth results from PubChem BioAssay (NCI).

Compounds without any hit were thinned out: in the full panel of roughly 83,000, 20% have a hit.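 Step 1: grow cells in 96-well plates. Step 2: add test compound at a single concentration. Step 3: incubate 48 h. Step 4: record percent growth.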 Values without a mark were called inactive. The source made the active and inactive calls. Rule for the calls: active = growth percent below 10; inactive = the rest.

Some test systems named below: SR leukemia; RPMI-8226 leukemia; OVCAR-8 ovarian; OVCAR-5 ovarian; OVCAR-4 ovarian; SK-OV-3 ovarian; IGROV1 ovarian; OVCAR-3 ovarian; HS 578T breast; NCI/ADR-RES ovarian; T-47D breast; BT-549 breast; MDA-MB-435 melanoma; SW-620 colon; MCF7 breast; HCT-116 colon; HCC-2998 colon; KM12 colon; MDA-MB-468 breast.
Common to all, as to assay: NCI-60 one-dose screen, 48 h (100 = growth as untreated, 0 = no growth, -100 = all killed)
Conditions in all cases: 10 µM unless noted

Consider `O=C1Nc2cc(-c3ccc(NS(=O)(=O)c4ccc(-c5ccccc5)cc4)cc3)ccc2/C1=C/c1ccc[nH]1`, for which the growth with SR leukemia was -33.1% (active); in the assay with RPMI-8226 leukemia, 21.3%; in the assay on OVCAR-8 ovarian, 52.2%; in the assay on OVCAR-5 ovarian, 61.7%; in the assay with OVCAR-4 ovarian, 21.3%; in the assay with SK-OV-3 ovarian, 98.2%. The growth with IGROV1 ovarian was 73%; in the assay on OVCAR-3 ovarian it was -19.4% (active); in the assay with HS 578T breast it was 59.4%; in the assay with NCI/ADR-RES ovarian, 62.9%; in the assay on T-47D breast it was 3.17% (active); in the assay with BT-549 breast, 3.7% (active). Moreover, the growth in the assay on MDA-MB-435 melanoma was 40.3%; in the assay with SW-620 colon, 8.95% (active); with MCF7 breast, -25.2% (active); with HCT-116 colon, 20.3%; in the assay on HCC-2998 colon it was 50.8%; with KM12 colon, 34.2%. Also, the growth in the assay with MDA-MB-468 breast is -52.5% (active).

Turning to `Cc1ccc(C(=O)Nc2cc(-c3ccccc3)cc(C(F)(F)F)c2)cc1C#Cc1cnc2cccnn12`, the growth is 44.8% in the assay with SR leukemia; 36.9% with RPMI-8226 leukemia; 75.3% with OVCAR-8 ovarian; 85.3% with OVCAR-5 ovarian; 49% with OVCAR-4 ovarian; 123% in the assay with SK-OV-3 ovarian. The growth is 93.1% in the assay with IGROV1 ovarian; 95.5% with OVCAR-3 ovarian; 85.3% with HS 578T breast; 63.2% in the assay on NCI/ADR-RES ovarian; 42.3% with T-47D breast; 139% in the assay on BT-549 breast. For the same compound, the growth is 45.3% with MDA-MB-435 melanoma; 66.7% with SW-620 colon; 39.9% in the assay with MCF7 breast; 32.2% in the assay with HCT-116 colon; 85.3% with HCC-2998 colon; 41.9% with KM12 colon. The growth with MDA-MB-468 breast is 62.9%.

For `CCCSc1nnc(-c2c(C)nc3sccn23)o1`, the growth with SR leukemia is 120%; in the assay on RPMI-8226 leukemia it was 70.3%; in the assay on OVCAR-8 ovarian, 98.3%; in the assay with OVCAR-5 ovarian it was 85.9%; with OVCAR-4 ovarian, 71.9%; in the assay with SK-OV-3 ovarian it was 108%. For the same compound, the growth in the assay on IGROV1 ovarian was 83.8%; in the assay on OVCAR-3 ovarian, 98.5%; in the assay on HS 578T breast, 79.6%; with NCI/ADR-RES ovarian it was 83.5%; in the assay on T-47D breast, 21.2%; with BT-549 breast, 109%. In addition, the growth was 105% in the assay on MDA-MB-435 melanoma; 104% in the assay with SW-620 colon; 23% with MCF7 breast; 95.7% with HCT-116 colon; 105% in the assay on HCC-2998 colon; 96.2% in the assay with KM12 colon. In addition, the growth in the assay on MDA-MB-468 breast is -22.9% (active).

As for `Cc1ccc(C2CC(c3ccc(NC(=S)Nc4ccccc4)cc3)=NN2c2ccc(S(N)(=O)=O)cc2)cc1` (stereo not drawn), the growth in the assay with SR leukemia was 17.8%; in the assay on RPMI-8226 leukemia, 7.06% (active); in the assay with OVCAR-8 ovarian, 26%; in the assay with OVCAR-5 ovarian, 16.2%; in the assay with OVCAR-4 ovarian, 27.1%; with SK-OV-3 ovarian, 41.5%. For the same compound, the growth with IGROV1 ovarian is 19.2%; in the assay on OVCAR-3 ovarian it was 2.37% (active); with HS 578T breast, 31.7%; in the assay on NCI/ADR-RES ovarian it was 7.5% (active); in the assay with T-47D breast it was 24.5%; with BT-549 breast, -10% (active). The growth with MDA-MB-435 melanoma is 23.6%; in the assay on SW-620 colon, 19.8%; in the assay with MCF7 breast it was 2.64% (active); in the assay with HCT-116 colon, 10.1%; in the assay on HCC-2998 colon it was -16.9% (active); in the assay on KM12 colon, 2.95% (active). For the same compound, the growth in the assay with MDA-MB-468 breast was 9.79% (active).

`COc1ccc2[nH]c(O)c(N=Nc3nc(-c4ccccc4)cs3)c2c1`: the growth in the assay with SR leukemia is 27%; in the assay with RPMI-8226 leukemia it was 58.6%; with OVCAR-8 ovarian, 6.68% (active); in the assay on OVCAR-5 ovarian it was 53.2%; in the assay on OVCAR-4 ovarian, -7.14% (active); in the assay with SK-OV-3 ovarian it was -17.4% (active). The growth was 36.1% with IGROV1 ovarian; -2.28% (active) with OVCAR-3 ovarian; 41.6% in the assay on HS 578T breast; 3.46% (active) in the assay on NCI/ADR-RES ovarian; 0.04% (active) in the assay on T-47D breast; 50.2% in the assay on BT-549 breast. Further, the growth in the assay on MDA-MB-435 melanoma is 39.7%; in the assay on SW-620 colon it was 37.4%; with MCF7 breast, 11.6%; in the assay with HCT-116 colon, 1.24% (active); with HCC-2998 colon it was 58.6%; in the assay on KM12 colon it was 46.7%. The growth in the assay on MDA-MB-468 breast was -20.7% (active).

For `CCCCCCCOc1ccc(S(=O)(=O)Nc2ccc(C)c(F)c2C(=O)O)cc1`, the growth with SR leukemia was 98.7%; in the assay on RPMI-8226 leukemia, 54.9%; with OVCAR-8 ovarian it was 97.1%; with OVCAR-5 ovarian it was 107%; in the assay on OVCAR-4 ovarian it was 90.1%; in the assay on SK-OV-3 ovarian, 104%. Moreover, the growth is 109% in the assay on IGROV1 ovarian; 99.9% in the assay on OVCAR-3 ovarian; 87.8% with HS 578T breast; 94.4% in the assay on NCI/ADR-RES ovarian; 93.9% with T-47D breast; 103% in the assay on BT-549 breast. Also, the growth in the assay on MDA-MB-435 melanoma is 102%; with SW-620 colon it was 100%; in the assay on MCF7 breast, 86.6%; in the assay on HCT-116 colon, 95.5%; in the assay with HCC-2998 colon, 117%; in the assay with KM12 colon it was 97.1%. Besides, in the assay with MDA-MB-468 breast, the growth was 72.8%.

As to `COc1ccc(-c2cc(-c3cc(C(C)C)c(O)cc3C)nn2-c2ccc(S(N)(=O)=O)cc2)cc1`, the growth in the assay with SR leukemia is 5.77% (active); in the assay on RPMI-8226 leukemia, 16.5%; in the assay on OVCAR-8 ovarian, 24.5%; in the assay on OVCAR-5 ovarian, 65.8%; with OVCAR-4 ovarian, 64%; in the assay on SK-OV-3 ovarian it was 60.5%. Besides, the growth is 85.8% with IGROV1 ovarian; 8.38% (active) in the assay with OVCAR-3 ovarian; 28.9% in the assay with HS 578T breast; -17.2% (active) in the assay on NCI/ADR-RES ovarian; 12.7% in the assay with T-47D breast; -3.73% (active) with BT-549 breast. Besides, the growth in the assay with MDA-MB-435 melanoma was -58.2% (active); in the assay on SW-620 colon, 28.2%; in the assay with MCF7 breast it was 11%; with HCT-116 colon it was 27.4%; in the assay with HCC-2998 colon, 45.9%; in the assay with KM12 colon it was 2.28% (active). Also, the growth in the assay with MDA-MB-468 breast was -15.9% (active).
